# Reference: PubChem BioAssay AID1347426 (Functional Genomics Laboratory (NCATS/FGL), 2020)
# In all, about 31,000 sequences went through this assay and about 1,400 (4.5%) were called active. The entries come from a sample that favours actives as a whole. Unmarked numbers belong to inactive results.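 The calls were made as follows: active = median seed-adjusted z-score above 1 or below -1; inactive = the rest.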
# Test: Novel Modifiers of Survival Motor Neuron (SMN) Protein: Gene Identification via Genome-wide siRNA Screen;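 also: luminescence tracks full-length SMN protein made from the SMN2 reporter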
# Details: HEK293T SMN2-luciferase reporter, siRNA knockdown, 72 h; actives lie on both sides
# How it was run: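 siRNA screen, 10418 genes ×3 siRNAs; 1 pmol/well, lipid reverse transfection into HEK293T SMN2-luc reporter line. 72 h, 37 °C, 5% CO2; ONE-Glo readout. Data: neg-ctrl normalized, log10, MAD; hit = MAD >1.0 or < -1.0.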
row,Sequence,median seed-adjusted z-score
1,CAGCCUACUUCAUAGCCUATT against GPR50,-0.0348
2,CAAGAGUUAUGGUCUGGGATT against GCM1,0.0197
3,UCAGCUUCAGCUUAACUGATT against TUBA1B,0.0888
4,GGCAAGAGCUUGUAUCCAATT against CCNG1,0.131
5,GCACUGUGCUCGGAAGUUATT against GLS2,-0.793
6,GGCUUAGGAUGGAGACCUATT against TGDS,-0.196
7,GGGUGGACGUGGAUACUUATT against NFE2L1,0.689
8,CGGCAAUCCUUACGGCUAATT against DSG4,-0.0211
9,GAUUGUCUCUUUAGUGGAATT against TGDS,-0.196
10,CGAUUUAUCCGAUGCCCUUTT against CD99,0
11,CCAUCAUCCGGGAUGAGGATT against NPEPL1,1.12 (active)
12,CCAGAUGGAUGUACACUGUTT against PDE6C,0.205
13,CGUAUAUAGAGUUCUCAGATT against PABPN1,-0.757
14,CUCACAUAAUCAUAAUAGATT against ZNF41,0.342
15,GAAAUGACAUUAGCUGAUUTT against CLIC4,-0.498
16,AAGUCGGAAUAGAAUGGAATT against COX7B,-1.16 (active)
17,GAUCCUCAGUAAACCUAUUTT against DDX46,-1.24 (active)
18,AGACCUUCGUGGAAAAAUATT against CDC37,0
19,GCCUUCUACACUUACAUGATT against EVX1,1 (active)
20,GCACCUUCGUCUACAAGGATT against PDE6A,1.25 (active)
21,GGACAAUCCUUUCAUUAAUTT against HTR3C,-0.221
22,GAACUUCACUUAGGACAUUTT against ATP6V1G1,0.311
23,GCUACAUCGAGGACCUUAATT against SERPINB1,0.734
24,CGGUCAAUGUUCUAAAGAUTT against CACNG5,-0.41
25,CAGACUCCCUCAUCACCAATT against ALAS1,-1.15 (active)
26,GCACUGCGACUGUACUCUATT against LRRC3B,0
27,GCAUGUCUCUAAUAUUCCUTT against RBM9,0.895

row,Sequence,median seed-adjusted z-score
1,GUCUAAUGCACUUAGCUAATT against HEL308,0.229
2,CCAACAAUUUAGUAGUUAUTT against TBP,-1.25 (active)
3,GGGACUCAGUACUUCCAUATT against SLC39A8,0.265
4,GCUUUGAGAUUUUCGAGGATT against MYO1B,0.903
5,GGAUCAUGCUGAGAUGCAATT against RASAL2,0
6,CGGCUACGACGAUUACGAATT against MYO15A,0.0508
7,GAUCCGAGAUCAACACCUUTT against PIK3R3,-1.88 (active)
8,GCCUUACUCUGAUCUGGUATT against IL1RAP,-0.23
9,GGGAAAAGCUUGACGAUUATT against RNF139,0.175
10,GGAUCAGUAAUAUACCACATT against MTFMT,-0.0119
11,GACUUGAAGAUGCUAAUCATT against TIPIN,0
12,GCAUCGUGAUCGUUCCAAUTT against CHD1L,0.63
13,CAUUCGCAAAGGUAUCAUUTT against SLC20A2,-0.0546
14,GGACGAUCACUGUUGUGCATT against RBM22,0.0259
15,GGUCAAAGAGUUAUAGAUUTT against MKKS,1.03 (active)
16,GGGUUAGUGGAGACCUUUATT against ATPAF1,0.393
17,CAUUUGCGGUUCGGACAAATT against CACNB2,0
18,AUACAGAUGAUAAACCAUUTT against ZBTB34,0.0298
19,GAUUAAUCCUUCAAUGAUUTT against TAF9B,-0.0247
20,CAUGGAAGAUCUGACCAUATT against MEOX2,1.36 (active)
21,UCGAUAUUCUAAGAUCACATT against UBE2D3,1.62 (active)
22,GACGGAAAGACUUACGUUATT against EIF2AK2,0.419
23,GGAACAGCACAGAACAGCATT against ARID5A,0.0642
24,GGCUUUUGCCCUAUCCAUUTT against WNK4,0.385
25,CUACCAUUUUCAUCGAGGATT against FREM3,-0.565
26,CAUGGAAAAUGAUGACGAATT against PPP4R2,0.211
27,GAAUGAUGUUGACAUGAGUTT against SSR1,-0.434
